{"source": "PubChem BioAssay (Tox21)", "note": "“And” between values parts separate entries of the source, which are not always exact repeats. Equal entries are not always repeated. Inconclusive results are not listed. Entries that show only a call come without a potency. Values without a mark were called inactive. The source made the active and inactive calls. The call rests on the fitted dose curve; in most records, active means well fitted inhibition curve with a large enough effect in the repeat runs; inconclusive means weak or mixed curves; inactive means no such curve, though single readings can be large or run the other way. Potency means the concentration at half of the fitted maximal effect."}
{"test": "qHTS assay to identify small molecule antagonists of the thyroid receptor (TR) signaling pathway (AID 743065); further: nearly all actives have a fitted effect of over 55% in size", "conditions": "GH3.TRE-Luc, T3-stimulated luciferase inhibition, 23.5 h; series mostly up to 70.3 µM; activity, negative = inhibition: at the top concentration", "excerpt": "U.S. Tox21 Program National Center for Advancing Translational Sciences [NCATS] NIH Chemical Genomics Center [NCGC] U.S. Environmental Protection Agency [EPA] National Institutes of Environmental Health Sciences [NIEHS] National Toxicology Program [NTP] U.S. Food and Drug Administration [FDA] Tox21 Assay Overview: Thyroid receptor (TR), a nuclear hormone receptor, plays an important role in development, proliferation, differentiation, metabolism, brain function, and cardiovascular system. […] To profile the Tox21 10K compound library in TR signaling, a cell-based GH3-TRE-Luc assay (GH3.TRE-Luc cell line, developed by the laboratory of Dr. Albertinka J. Murk, Wageningen University) was used to measure the inhibition of TR. GH3 (rat pituitary tumor) cells stably expressing a TR activity sensor consisting of two TR response elements and a luciferase reporter gene.\nTox21 Assay Protocol Summary: GH3.TRE-Luc cells were dispensed at 1500 cells/4 uL/well into 1536-well white solid bottom plates using a Multidrop Combi dispenser (Thermo Fisher Scientific Inc., Waltham, MA). After the assay plates were incubated at 37 C for 4 hours, 23 nL of library compound or DMSO controls was transferred to the assay plates by a pintool station (Kalypsys, San Diego, CA), followed by addition of 1 ul of T3 (1 nM, final concentration in the wells) to stimulate TR transactivation. The assay plates were incubated at 37 C for 23.5 h, and then 1 uL of CellTiter-Fluor reagent (Promega, Madision, WI) of measuring cytotoxicity was added to each well using a Bioraptr Flying Reagent Dispenser (FRD) workstation (Beckman Coulter, Indianapolis, IN, USA). The plates were incubated at 37 C and 5% CO2 for additional 30 min, and fluorescence intensity was measured by a ViewLux plate reader (PerkinElmer, Shelton, CT). For measuring luciferase reporter gene activity, 4 uL of ONE-Glo Luciferase Assay reagent (Promega) was added to each well using a Bioraptr FRD (Beckman Coulter), followed by 30 min incubation at room temperature. The luminescence intensity of plates was recorded by a ViewLux plate reader (PerkinElmer, Shelton, CT).", "units": {"activity, negative = inhibition": "%"}}
{"smiles": "c1ccncc1", "Potency": "inactive"}
{"smiles": "c1ccc2c(c1)c1cccc3ccc4cccc2c4c31", "Potency": "inactive"}
{"smiles": "COC(=O)C1=C(C)NC(C)=C(C(=O)OCCN(C)Cc2ccccc2)C1c1cccc([N+](=O)[O-])c1", "note": "(stereo not given)", "Potency": "9.44 µM (active) and 17.1 µM (active)"}
{"smiles": "CN1C(C(=O)Nc2ccccn2)=C(O)c2ccccc2S1(=O)=O", "Potency": "inactive"}
{"smiles": "COC(=O)c1ccccc1", "Potency": "inactive"}
{"smiles": "CC(C)=CCCC(C)CCO", "note": "(stereo not given)", "Potency": "inactive"}
{"smiles": "CC(C)=CCC/C(C)=C\\CO", "Potency": "inactive"}
{"smiles": "c1ccc2sc(SSN3CCOCC3)nc2c1", "Potency": "13.7 µM (active) and 15.4 µM (active)"}
{"smiles": "C[Si](C)(C)O[Si](C)(C)C", "Potency": "inactive"}
{"smiles": "COc1cc([C@@H]2c3cc4c(cc3[C@H](O)[C@H]3COC(=O)[C@H]23)OCO4)cc(OC)c1OC", "Potency": "29.8 nM (active) and 24.3 nM (active)"}
{"smiles": "O=C(c1ccc(OCCN2CCCCC2)cc1)c1c(-c2ccc(O)cc2)sc2cc(O)ccc12", "Potency": "6.68 µM (active) and 4.86 µM (active)"}
{"smiles": "OC[C@H]1O[C@@H]2O[C@H]3[C@H](O)[C@@H](O)[C@@H](O[C@H]4[C@H](O)[C@@H](O)[C@@H](O[C@H]5[C@H](O)[C@@H](O)[C@@H](O[C@H]6[C@H](O)[C@@H](O)[C@@H](O[C@H]7[C@H](O)[C@@H](O)[C@@H](O[C@H]8[C@H](O)[C@@H](O)[C@@H](O[C@H]1[C@H](O)[C@H]2O)O[C@@H]8CO)O[C@@H]7CO)O[C@@H]6CO)O[C@@H]5CO)O[C@@H]4CO)O[C@@H]3CO", "Potency": "inactive"}
{"smiles": "CN(C)CCC=C1c2ccccc2CCc2ccccc21", "Potency": "26.6 µM (active) and 24.3 µM (active) and 21.7 µM (active)"}
{"smiles": "Cc1c(C(N)=O)cc([N+](=O)[O-])cc1[N+](=O)[O-]", "Potency": "inactive"}
{"smiles": "O=C(c1ccccc1)c1ccc(O)cc1O", "Potency": "inactive"}
{"smiles": "c1ccc2c(c1)Oc1ccccc1S2", "Potency": "inactive"}
{"smiles": "COC(=O)CCC(=O)OC", "Potency": "inactive"}
{"smiles": "Cc1cccc([N+](=O)[O-])c1C", "Potency": "inactive"}
{"smiles": "COC(=O)Nc1nc2ccc(S(=O)c3ccccc3)cc2[nH]1", "note": "(stereo not given)", "Potency": "10.6 µM (active) and 15.3 µM (active)"}
{"smiles": "O=CCc1ccccc1", "Potency": "inactive"}
{"smiles": "COc1ccc(C(=O)CC(=O)c2ccc(C(C)(C)C)cc2)cc1", "Potency": "29.8 µM (active)"}
{"smiles": "c1ccc2cc(Nc3ccc(Nc4ccc5ccccc5c4)cc3)ccc2c1", "Potency": "inactive"}
{"smiles": "CCCCNS(=O)(=O)c1ccccc1", "Potency": "inactive"}
{"smiles": "OC1CCCCCCCCCCC1", "activity, negative = inhibition": -14.5}
{"smiles": "CC(C)CC(C)(O)C#CC(C)(O)CC(C)C", "note": "(stereo not given)", "Potency": "inactive"}
{"smiles": "O=C(c1ccccc1)c1ccccc1O", "Potency": "inactive"}
{"smiles": "CC(C)OC=O", "Potency": "inactive"}
{"smiles": "CCCCOCCOCCO", "Potency": "inactive"}
{"smiles": "OCCO", "Potency": "inactive"}
{"smiles": "CCOCCOCCO", "Potency": "inactive"}
{"smiles": "Cc1ncc[nH]1", "Potency": "inactive"}
{"smiles": "O=P(O)(O)O", "Potency": "inactive"}
{"smiles": "COC(C)COC(C)COC(C)CO", "note": "(stereo not given)", "Potency": "inactive"}
{"smiles": "Oc1ccc(O)cc1", "Potency": "21.1 µM (active) and 30.5 µM (active) and 30.6 µM (active)"}
{"smiles": "C=C(C)C(=O)OCCOC(=O)C(=C)C", "Potency": "inactive"}
{"smiles": "Cc1cccc(C(=O)O)c1", "Potency": "inactive"}
{"smiles": "CC(=O)c1ccccn1", "Potency": "inactive"}
{"smiles": "CCCCCCCCCC(=O)OC", "Potency": "inactive"}
{"smiles": "CCC(C)CO", "note": "(stereo not given)", "Potency": "inactive"}
{"smiles": "CN(C)C(=N)N=C(N)N", "Potency": "inactive"}
